# High-throughput results (PubChem BioAssay)
# PfHsp40 yeast = rescue of yeast from PfHsp40 toxicity, primary screen, S. cerevisiae, ATP luminescence. S. cerevisiae expressing PfHsp40, growth rescue. growth rescue, % at 12.5 µM. hit rate 0.68% among 340,000. AID 504582, 2011; in the data active = growth rescue above about 28%, passing the limit was not always enough; inconclusive = no clear call, values can overlap the other calls;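 note: yeast W303a lacking pdr1 and pdr3 grown in galactose medium; growth measured after three days at 30 °C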
# MazF activator = activators of E. coli MazEF toxin-antitoxin RNase, primary screen, biochemical, fluorescence, uHTS. Endoribonuclease toxin MazF (Escherichia coli (strain K12)), P0AE70. FAM/BHQ RNA-DNA oligo cleavage fluorescence, 5 h. activation, % at 20 µM. hit rate 0.32% among 350,000. AID 504720, 2011; in the data active = activation above about 50%
# Target sequence (P0AE70 whole entry, looked up): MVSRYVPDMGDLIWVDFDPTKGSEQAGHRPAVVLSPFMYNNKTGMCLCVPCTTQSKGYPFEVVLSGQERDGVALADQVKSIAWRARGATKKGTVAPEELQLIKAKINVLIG
# Vc quorum ag = inducers of Vibrio cholerae quorum light production without autoinducers, primary screen, BH1578 luxS cqsA deficient, single point; AID 588436, 2011; V. cholerae BH1578 lux reporter, luminescence, 6 h; activation, % at 18.7 µM; hit rate 0.16% among 350,000; in the data active = activation mostly above about 9.7%, no sharp cut-off; inconclusive = no clear call, values can overlap the other calls; inactive = mostly below about 3.7%
# SARS 3CLpro inh = SARS-CoV 3CLpro protease inhibitors, primary screen, biochemical, quenched FRET. inhibition, % at 6 µM. hit rate 0.14% among 290,000. recombinant SARS-CoV 3CLpro, quenched FRET peptide cleavage; in the data active = inhibition above about 12%
# DUSP3 inh = VHR1 phosphatase inhibitors, primary screen, biochemical, absorbance, uHTS | recombinant VHR phosphatase, pNPP absorbance | hit rate 0.52% among 290,000 | inhibition, % at 13.3 µM | Dual specificity protein phosphatase 3 (Homo sapiens), P51452 | AID 1654, 2009; in the data active = inhibition above about 50%
# Target sequence (P51452 whole entry, looked up): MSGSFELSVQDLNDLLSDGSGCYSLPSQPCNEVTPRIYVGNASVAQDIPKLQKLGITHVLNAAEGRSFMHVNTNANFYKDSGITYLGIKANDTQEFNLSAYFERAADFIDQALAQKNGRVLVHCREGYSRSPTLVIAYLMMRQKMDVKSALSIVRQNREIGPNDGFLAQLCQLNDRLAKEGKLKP
# BJeLR viability = MLPCN primary cell-based screen for lethality selective to Ras in HRASV12 cells; BJeLR (HRASV12) viability, CellTiter-Glo ATP luminescence, 48 h; inhibition, % (test concentration not listed); hit rate 0.17% among 300,000; AID 1554, 2009; in the data active = inhibition above about 50%; inconclusive = no clear call, values can overlap the other calls
# * hit, by the source's call; i = inactive; ? = inconclusive; nt = not tested or not shown. The list is not random: actives were taken first. Their share in the collection is about 1.7%.
SMILES,PfHsp40 yeast,MazF activator,Vc quorum ag,SARS 3CLpro inh,DUSP3 inh,BJeLR viability
CCOC(=O)C1(Cc2cccc(Cl)c2)CCCN(C(=O)c2ccco2)C1 (configuration not stated),1,-3,0,4,2,4
Cc1cc(C)cc(NS(=O)(=O)c2ccc(-c3cnc(C4CC4)o3)cc2)c1,0,3,i,3,61,58*
Cc1ccc(C(=O)NCCC(=O)NCc2ccco2)cc1,1,8,0,-4,54*,-3
CCc1nn(CCCC(=O)N2CCN(c3ccc(OC)cc3)CC2)c(=O)c2cc3occc3n12,-1,12,1,-2,57*,-7
COc1ccc(-n2nc3c(c2NC(=O)c2ccc(S(=O)(=O)N4CCOCC4)cc2)CS(=O)C3)cc1 (configuration not stated),-1,8,0,4,37,7
O=C(CN1C(=O)COc2ccccc21)NCCN1CCCC1,1,4,i,0,50*,-1
Cc1ccc(N(C(=O)Cn2nnc3ccccc32)C(C(=O)NCc2ccco2)c2ccc(C)o2)cc1 (configuration not stated),-1,5,-1,10,28,-2
COc1cc(/C=C2\SC(=S)N(NS(=O)(=O)c3ccccc3)C2=O)cc(OC)c1OC,41*,5,-3,6,-10,-4
COc1cc(/C=C/c2ccc3cccc(O)c3n2)cc(OC)c1OC,0,6,-1,-2,-16,56*
Cc1nnc(N=c2ssnc2Cl)o1,362*,0,-1,nt,nt,nt
Brc1ccc(CSc2nnc(Cc3c[nH]c4ccccc34)o2)cc1,37*,-8,i,5,18,-6
O=c1c(-c2ccc(Cl)cc2)coc2c(CN3CCOCC3)c(O)ccc12,0,5,1,7,-5,1
Cc1ccc(OCC(=O)Nc2ccc(S(=O)(=O)NC3=NCCCCC3)cc2)cc1,nt,3,0,nt,nt,nt
CCc1nc2c(OCc3cccc(Cl)c3)cccn2c1N(C)C(=O)c1ccc(OC)cc1,nt,nt,-1,nt,nt,nt
Cc1ccc([C@H]2C[C@@H](n3cc(-c4ccc(F)cc4)nn3)[C@H](O)CN2C(=O)C2CCCCC2)cc1,nt,2,0,nt,nt,nt
OC(COC1CCCCC1)CN1CCCCC1 (configuration not stated),-1,-14,0,-8,56*,0
CCCCN1C2=NCCCN2c2ccccc21,0,6,0,0,38,2
CSc1nnc(N2C(=O)C(O)=C(C(=O)c3ccco3)C2c2ccccc2)s1 (configuration not stated),-1,54*,-6,-5,-4,-3
CCc1ccc(NC(=O)CSc2nc3ccsc3c(=O)n2CCC(=O)O)cc1,-2,-6,i,6,8,-10
O=c1cc2c(nn1Cc1ccc(Cl)cc1)-c1ccccc1CC2,5,-9,i,8,12,-14
CCc1cc(=O)oc2cc(OC(C)C(=O)N3CC[C@@]4(O)CCCC[C@H]4C3)ccc12 (some centres not stated),nt,nt,0,nt,nt,nt
CCCc1nnc(SCC(=O)Nc2cccc(Cl)c2Cl)o1,0,5,i,-5,-36,-12
Cn1c2ccc(Cl)cc2c2nc3ccccc3nc21,3,-5,0,-4,12,8
O=Cc1cc2ccccc2nc1SCc1ccc(Cl)c(Cl)c1,1,2,0,9,2,55*
COc1ccc(-c2[nH]n(-c3ccc([N+](=O)[O-])cc3)c(=O)c2C=NCc2ccncc2)cc1,0,3,0,6,20,nt
SMILES,PfHsp40 yeast,MazF activator,Vc quorum ag,SARS 3CLpro inh,DUSP3 inh,BJeLR viability
COc1ccccc1-n1ccnc1SCC(=O)NCC1CCCO1 (configuration not stated),0,-1,i,-6,9,3
Cc1ccc(C(C)NC(=O)c2ccco2)cc1 (configuration not stated),-1,4,-1,-2,-5,2
C1=C(c2ccc(-c3ccccc3)cc2)Nc2ncnn2C1c1ccco1 (configuration not stated),16,344*,3,3,28,nt
CCC(=O)Nc1ccc(NC(=O)CSc2nnc(-c3ccco3)n2CC)cc1,0,7,0,3,-16,-15
C#CCOCCOCCOCCNc1nc(N2CCN(C(=O)CCCCCCCCCCNC(=O)[C@@H](CCSC)n3cc(CCO)nn3)CC2)nc(N2CCN(C(=O)CCCCCCCCCCNC(=O)[C@H](CO)n3cc(CCCCCN)nn3)CC2)n1,85*,-23,0,nt,nt,nt
O=S(=O)(c1c(F)cccc1F)N(CCc1ccc(F)cc1)C[C@@H](O)COCc1ccccc1,114*,6,-1,nt,nt,nt
O=C(N/N=C/c1coc2ccccc2c1=O)c1cc(Br)ccc1O,89*,-3,i,0,24,-17
CC(C)n1c(O)c(C2c3cc(Cl)ccc3Oc3[nH]c(=O)n(C(C)C)c(=O)c32)c(=O)[nH]c1=O (configuration not stated),281*,0,i,-3,49,22
C#CCOCCOCCOCCNc1nc(N2CCN(C(=O)CCCCCCCCCCNC(=O)Cn3cc(CCCCCN)nn3)CC2)nc(N2CCN(C(=O)CCCCCCCCCCNC(=O)Cn3cc(C[C@@H](C)O)nn3)CC2)n1,38*,-37,0,nt,nt,nt
Cc1nnc(N/N=C/c2cccc(C(F)(F)F)c2)n1N,-2,5,i,-6,20,9
Oc1ccc(N=Nc2ccc(Br)cc2)c(O)c1,1,-7,-10,1,27,0
Cc1ccc(C(C)C)cc1OCCOCCN1CCCC1,3,92*,-1,0,30,15
Cc1nc(NC(=O)c2ccc(-c3cc4ccccc4oc3=O)cc2)ccc1Br,0,-167,0,-3,0,-25
CCn1c(SCC(=O)Nc2nc(-c3ccc(C)cc3)cs2)nnc1-c1ccccc1O,86*,5,1,-4,6,5
CC1CCc2cccc3c2N1c1cc(C#N)c(C#N)cc1O3 (configuration not stated),0,84*,0,-3,41,-3
COCC(=O)N(C)C[C@H]1Oc2ncc(Br)cc2C(=O)N([C@@H](C)CO)C[C@H]1C,nt,3,-2,nt,nt,nt
Fc1ccc(/C=N/NC2=Nc3cccc4cccc2c34)cc1,6,110*,0,3,5,-5
O=C(NC1CCCC1)C1CCCN(C(=O)Nc2ccccc2)C1 (configuration not stated),1,12,i,-2,4,-12
COc1ccc(-c2csc(NC(=O)c3ccc(OCC(=O)N4CCOCC4)c(OC)c3)n2)cc1OC,-1,7,-3,2,3,10
CCn1c(SCC(=O)Nc2ccc(C(C)=O)cc2)nc2nc3c(cc2c1=O)CCCC3,-2,1,-1,-5,5,-1
C[n+]1nc(Nc2cccc(F)c2)sc1-c1ccc(C(=O)O)cc1,nt,nt,nt,nt,15,nt
O=C(Nc1cccc(C(F)(F)F)c1)Oc1ccc(Cl)c2cccnc12,125*,8,-1,5,18,12
